Hit rate of the full screen: of about 310,000 compounds, about 14,000 (4.5%) showed an effect of 50% or more. The effect is printed as a negative number. Shown is part of a subset that was picked to be rich in strong results.
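Also: peak tail current of the secondary pulse compared with the same well before compound.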

The target of this assay is human ether-à-go-go-related gene (hERG) potassium channel (human, UniProt Q12809). The experiment in a line: primary screen, population patch clamp on CHO cells stably expressing hERG; higher = less effect of the substance.
Chain of human ether-à-go-go-related gene (hERG) potassium channel (Q12809 whole entry, looked up): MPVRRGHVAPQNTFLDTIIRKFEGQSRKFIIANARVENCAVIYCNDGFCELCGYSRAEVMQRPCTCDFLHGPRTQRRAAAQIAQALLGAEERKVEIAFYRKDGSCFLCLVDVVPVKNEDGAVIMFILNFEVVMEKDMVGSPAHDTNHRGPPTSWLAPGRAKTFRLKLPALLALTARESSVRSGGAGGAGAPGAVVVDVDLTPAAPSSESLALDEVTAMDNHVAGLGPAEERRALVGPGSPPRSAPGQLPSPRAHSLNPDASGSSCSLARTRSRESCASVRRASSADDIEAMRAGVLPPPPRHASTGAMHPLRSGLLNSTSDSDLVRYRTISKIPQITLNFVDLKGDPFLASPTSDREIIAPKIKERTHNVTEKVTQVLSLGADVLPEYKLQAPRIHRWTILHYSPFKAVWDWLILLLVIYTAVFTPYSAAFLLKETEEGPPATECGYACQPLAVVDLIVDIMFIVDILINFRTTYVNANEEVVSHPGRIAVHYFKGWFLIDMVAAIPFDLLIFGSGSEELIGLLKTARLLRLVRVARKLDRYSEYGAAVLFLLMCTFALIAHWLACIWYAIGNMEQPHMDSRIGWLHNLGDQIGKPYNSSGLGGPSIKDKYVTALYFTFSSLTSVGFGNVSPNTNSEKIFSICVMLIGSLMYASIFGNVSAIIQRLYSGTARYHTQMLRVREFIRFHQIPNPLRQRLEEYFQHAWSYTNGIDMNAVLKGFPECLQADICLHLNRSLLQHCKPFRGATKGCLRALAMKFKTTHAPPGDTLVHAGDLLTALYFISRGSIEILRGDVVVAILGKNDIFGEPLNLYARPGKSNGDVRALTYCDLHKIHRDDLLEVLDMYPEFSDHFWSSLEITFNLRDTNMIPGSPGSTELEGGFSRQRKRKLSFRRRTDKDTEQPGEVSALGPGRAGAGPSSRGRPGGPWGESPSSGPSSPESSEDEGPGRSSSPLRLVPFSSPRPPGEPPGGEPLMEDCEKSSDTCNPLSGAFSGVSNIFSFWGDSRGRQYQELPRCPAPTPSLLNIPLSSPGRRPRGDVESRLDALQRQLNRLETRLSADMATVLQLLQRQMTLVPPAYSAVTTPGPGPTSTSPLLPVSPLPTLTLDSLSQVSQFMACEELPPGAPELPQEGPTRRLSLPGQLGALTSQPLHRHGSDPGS
On to `O=C(CN(CC1CCCO1)C(=O)CNS(=O)(=O)c1ccc(F)cc1)NCc1ccccc1` (stereo not drawn), for which the “hERG current change (%, negative = inhibition) at 10uM” value is 7.27%.

Consider `CCN(CC1CCCN(CCc2cccc(F)c2)C1)C(=O)c1ccc(CSC)o1` (stereo not drawn), for which the “hERG current change (%, negative = inhibition) at 10uM” value is listed as -74.5%. For `COc1ccc(CN(C)CC(O)COc2ccc(C(=O)c3ccccc3)cc2)c(OC)c1OC` (stereo not drawn), the “hERG current change (%, negative = inhibition) at 10uM” value is listed as -63.7%.

Turning to `Cc1ccccc1C(=O)N1CCC(C(=O)Nc2ccc3c(c2)OCCO3)CC1`, the “hERG current change (%, negative = inhibition) at 10uM” value came to 5.7%. Turning to `Cc1cc(C)c(C#N)c(Nc2ccc3c(c2)OCCO3)n1`, the “hERG current change (%, negative = inhibition) at 10uM” value is 5.17%. The same measure for `CNC(=O)c1ccccc1S(=O)c1ccccc1C#N` (stereo not drawn): 2.49%; for `CC(C)Nc1nnc(SCC(=O)/C=C2\N(C)c3ccccc3C2(C)C)s1`: -65.1%; for `CC(C)=CCCC(C)CN(C)CCc1ccccn1` (stereo not drawn): -65.4%. The same measure for `CC(=O)Nc1sc2c(c1CN1CCN(C)CC1)CCCC2`: -1.92%; for `COc1ccc(CNC(=O)NC2CCCCC2)cc1`: 2.13%; for `COc1cc(OC)c(S(=O)(=O)NC(C)C)cc1S(=O)(=O)NC(C)C`: 2.64%. Next, `CCc1ccc(-c2cc(C)no2)cc1S(=O)(=O)N1CCOc2ccc(C)cc21`: 13.1%; `COc1ccc(OCCCCN(C)Cc2ccccc2)cc1.O=C(O)C(=O)O`: -45.7%; `Cl.O=C(CN1CCN(C2CCCCC2)CC1)Nc1cccc2ccccc12`: -31.2%. Turning to `CN1CCN(CCCc2c3c(cc4c2CCC4)CCC3)CC1.Cl`, the “hERG current change (%, negative = inhibition) at 10uM” value was found to be -19.8%. `CC(C)C(C)NC(=O)CSc1ccc(S(=O)(=O)N2CCOCC2)cn1` (stereo not drawn): the “hERG current change (%, negative = inhibition) at 10uM” value stood at -1.56%. The same measure for `CC(=O)c1ccc(S(=O)(=O)N2CCCC(N(C)CCc3ccccc3)C2)cc1` (stereo not drawn): -81.2%; for `COc1ccc2ccccc2c1CNCCN1CCOCC1.Cl`: 14.4%; for `CCOC(=O)C1CCN(C(=O)C2CCCN(S(=O)(=O)c3ccc(OCC)c(Cl)c3)C2)CC1` (stereo not drawn): -40.8%. For the compound `Cc1ccc(N=C2S/C(=C/c3cccc(OCC(=O)O)c3)C(=O)N2C)cc1C`, the “hERG current change (%, negative = inhibition) at 10uM” value was 20.5%. The same measure for `CN(CC(=O)N1CCN(c2ccccn2)CC1)S(=O)(=O)c1cccc2nsnc12`: -23.6%. The same measure for `CCOC(=O)c1[nH]c2ccc(Br)cc2c1NC(=O)CCN1CCC(C)CC1`: -69.1%; for `C=CCNC(=O)C1CC(=O)N(c2ccc(OCC(=O)Nc3ccc(OC)cc3)cc2)C1` (stereo not drawn): -3.5%; for `CCCc1cc(NCc2ccccn2)n2nc(C)c(-c3ccccc3)c2n1`: 4.77%. Next, `C[C@@H](C(=O)NCc1ccc(S(C)(=O)=O)cc1)[C@H]1C[C@]1(C)[C@H](NC(=O)OCc1ccccc1)c1ccccc1`: -35.4%; `C=CCOc1ccc(/C=N/NC(=O)CN2CCCCC2)cc1OC`: -61%; `COc1ccccc1CN1C[C@@H]2C[C@@H](c3ccc(Cl)cc3)N3CCC[C@@]23C1=O`: -44.1%.

Consider `CC(C)c1ccc(S(=O)(=O)N2CCC(C(=O)N3CCC3)CC2)cc1`, for which the “hERG current change (%, negative = inhibition) at 10uM” value was found to be -9.72%. As for `COc1ccc(OC)c(CN2CCC(C(=O)N(C)CCc3ccc(OC)c(OC)c3)CC2)c1.O=C(O)C(=O)O`, the “hERG current change (%, negative = inhibition) at 10uM” value is -11.5%. As to `CCOC(=O)Nc1ccc2c(c1)N(C(=O)N(C)C)c1ccccc1CC2`, the “hERG current change (%, negative = inhibition) at 10uM” value is recorded as -6.99%.

On to `COC(=O)c1cc(S(=O)(=O)NCc2ccc(Br)cc2)c[nH]1`, for which the “hERG current change (%, negative = inhibition) at 10uM” value is -16.1%. In the case of `CCc1c(O)nc(SCC(=O)Nc2cc(C)on2)n(-c2ccccc2)c1=O`, the “hERG current change (%, negative = inhibition) at 10uM” value is recorded as 3.39%. With `COC(=O)CCC(=O)OC1(C)C(=O)C2=CN(C3CC3)C(c3ccc(OC)cc3)=CC2=C(Br)C1=O` (stereo not drawn), the “hERG current change (%, negative = inhibition) at 10uM” value came out at 14.4%. The same measure for `CN(C)CCCOC(=O)c1ccc(Cl)cc1Cl.Cl`: -38.8%. Next, `COC(=O)C1=C(C)OC(N)=C(C#N)C1c1cc(OC)c(OCC(N)=O)cc1Cl` (stereo not drawn): -10%; `Cc1nc(-c2ccccc2O)n(S(=O)(=O)N(C)C)n1`: -4.34%; `CN(C)CCn1c2c(c(SCC(=O)Nc3cccc4ccccc34)nc1=O)CCC2`: -13.6%. Take `Cl.Clc1ccccc1CN1CCN(/N=C/c2ccncc2)CC1`: the “hERG current change (%, negative = inhibition) at 10uM” value is on record as -24.3%. Next, `COc1ccc(-c2nn(-c3ccccc3)cc2/C=N/N2C(=O)CSC2=S)cc1`: -6.34%; `O=S(=O)(Nc1nc2ccccc2nc1NCC1CCCO1)c1ccc(F)cc1` (stereo not drawn): -1.06%. Turning to `COC(=O)c1cc(NC(=S)NCc2ccc(Cl)cc2)cc(C(=O)OC)c1`, the “hERG current change (%, negative = inhibition) at 10uM” value came to -20.6%. For `COc1ccc(C(=O)Nc2ccc(N3CCN(Cc4ccccc4)CC3)cc2)cc1`, the “hERG current change (%, negative = inhibition) at 10uM” value was -4.78%. Next, `Cc1[nH]nc2c1C(c1cccs1)C(C#N)=C(N)O2` (stereo not drawn): 5.07%; `O=C(N/N=C(\c1ccccc1)c1cccnc1)c1cc(O)ccc1O`: 16.4%. The same measure for `O=C(COc1ccccc1)NCC(c1ccco1)N1CCN(c2ccc(F)cc2)CC1` (stereo not drawn): -41%; for `O=C(c1ccccn1)N1N=C2/C(=C/c3ccc(F)cc3)CCCC2C1c1ccc(F)cc1` (stereo not drawn): -54.3%. With `O=C(NC(NC1CCS(=O)(=O)C1)C(=O)c1ccccc1)c1ccc(Cl)cc1` (stereo not drawn), the “hERG current change (%, negative = inhibition) at 10uM” value was -51.6%.

With `CCN(CC(=O)NCc1ccc(Cl)cc1)C(=O)c1cccc(S(=O)(=O)Nc2ccc(OC)cc2)c1`, the “hERG current change (%, negative = inhibition) at 10uM” value is -0.458%. The same measure for `CCC1Nc2ncnc(N3CCN(c4ccccn4)CC3)c2N(Cc2ccc(Cl)cc2)C1=O.O=C(O)C(F)(F)F` (stereo not drawn): -73.8%; for `O=Cc1ccccc1-c1cn(CN2C(=O)c3ccccc3C2=O)nn1`: 3.42%. The same measure for `CCN1CCN(c2ccc(S(=O)(=O)N3CCCCC3)cc2NC(=O)Cc2ccc(Cl)c(Cl)c2)CC1`: -48.5%; for `Cc1ccc(S(=O)(=O)NCCS(=O)(=O)N2CCN(c3ccccc3)CC2)cc1`: -1.5%. With `O=C(O)CN1C(=O)/C(=C/c2ccccc2Br)Oc2ccccc21`, the “hERG current change (%, negative = inhibition) at 10uM” value was 4.16%. Regarding `CCC(=O)Nc1ccc(NC(=O)CSc2nnc(-c3ccco3)n2CC)cc1`, the “hERG current change (%, negative = inhibition) at 10uM” value was 8.22%. Next, `Cc1ccc2c(C(=O)N3CCN(c4ccccc4)CC3)cc(-c3cccnc3)nc2c1C`: 4.03%. As to `COCCCn1c(SCC(=O)Nc2cccc(C)n2)nnc1-c1ccco1`, the “hERG current change (%, negative = inhibition) at 10uM” value is on record as -69.3%. Next, `Cc1ccc2c(c1)C1CN(C)CCC1N2C(=O)COc1ccccc1F` (stereo not drawn): -4.18%.

(Values after PMC4336329 (PLoS ONE, 2015).)
